MCL1 BIM primary: disrupts human MCL1 binding to BIM-BH3 peptide; GST-MCL1 / FITC-Bim-BH3 fluorescence polarization; inhibition, % at 10.9 µM; 320,000 compounds, 0.68% hits; AID 2057;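 active means inhibition above the mean inhibition of all tested compounds plus 3 SD, set per campaign, cut at about 40% in these data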;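 further: 0% = DMSO wells and 100% = unlabeled Bim-BH3 peptide control; higher means more loss of mP so more displacement of Bim peptide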
MEX-5 binding: C. elegans MEX-5 TCR-2 RNA binding activity. Q9XUB2. activity score (negative = inhibition of binding), % at 10 µM. 300,000 compounds, 0.38% hits. MEX-5/FITC-TCR2 RNA binding, fluorescence polarization; active compounds read low. AID 1832;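 active means inhibition past about -25% in most replicates, and total fluorescence under double the plate's negative control median, limit read from the data; inconclusive means replicates evenly split on the limit, or fluorescence at least double controls; inactive means too little inhibition in most replicates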;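 further: 0% = DMSO and -100% = 5 µM competing unlabeled TCR2 RNA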
IDE cell inh: inhibits human insulin-degrading enzyme in HEK cells | P14735 | FAbetaB cleavage, fluorescence polarization | inhibition, % at 5.59 µM | 320,000 compounds, 0.41% hits | AID 434962;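 active means percent inhibition above the average of all tested compounds plus 3 SD, set per screening campaign, cut at about 16% in these data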;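 further: IDE supplied by intact live HEK cells; FP after avidin binding of uncleaved biotin substrate so inhibition keeps polarization high; 0% = DMSO wells and 100% = 60 µM reference IDE inhibitor Ii1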
GLD-1 RNA inh: GLD-1-TGE RNA interaction inhibition (C. elegans). purified GLD-1 + fluorescein TGE RNA, fluorescence polarization. Q17339. 320,000 compounds, 0.44% hits. inhibition, % at 5.96 µM. AID 2280;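 active means percent inhibition above a per-plate cutoff, the plate mean of test compounds plus 3 SD, cut at about 30% in these data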;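 further: 0% = DMSO wells with GLD-1 and probe and 100% = wells lacking GLD-1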
Target sequence (Q17339 whole entry, looked up): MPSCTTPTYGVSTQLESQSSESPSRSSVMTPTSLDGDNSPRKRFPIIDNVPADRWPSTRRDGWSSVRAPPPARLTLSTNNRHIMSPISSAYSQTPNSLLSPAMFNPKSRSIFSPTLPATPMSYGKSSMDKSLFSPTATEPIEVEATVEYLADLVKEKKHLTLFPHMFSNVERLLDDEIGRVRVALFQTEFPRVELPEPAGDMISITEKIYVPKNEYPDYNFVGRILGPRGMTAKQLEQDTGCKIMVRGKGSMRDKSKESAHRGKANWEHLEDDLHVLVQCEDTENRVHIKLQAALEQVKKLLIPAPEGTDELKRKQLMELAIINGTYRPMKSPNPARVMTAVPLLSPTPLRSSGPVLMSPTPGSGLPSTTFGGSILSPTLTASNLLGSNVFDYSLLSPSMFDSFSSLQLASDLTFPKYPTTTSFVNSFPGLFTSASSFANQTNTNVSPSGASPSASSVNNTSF
Bcl-xL primary: blocks human Bcl-xL binding to Bim BH3 peptide | Q07817 | GST-Bcl-xL / FITC-Bim BH3 peptide fluorescence polarization | inhibition, % at 10.9 µM | 320,000 compounds, 0.7% hits | AID 2129;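 active means inhibition above the mean of all tested compounds plus 3 SD, cutoff set per campaign, cut at about 30% in these data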;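 further: 0% = DMSO wells and 100% = unlabeled Bim-BH3 peptide competitor; inhibitors lower millipolarization by displacing the labeled peptide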
Target sequence (Q07817 whole entry, looked up): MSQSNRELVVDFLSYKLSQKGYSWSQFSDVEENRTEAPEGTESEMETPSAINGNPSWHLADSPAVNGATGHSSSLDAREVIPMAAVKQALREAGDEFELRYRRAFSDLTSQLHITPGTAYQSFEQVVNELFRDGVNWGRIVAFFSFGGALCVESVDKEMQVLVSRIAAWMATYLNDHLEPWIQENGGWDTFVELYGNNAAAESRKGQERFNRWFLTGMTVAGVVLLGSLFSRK
IDE cell activ: activators of human insulin-degrading enzyme in cells; P14735; HEK cells, FAbeta-B cleavage, fluorescence polarization; 0% vehicle, 100% cell-free pure enzyme wells; activation, % at 5.96 µM; 340,000 compounds, 0.073% hits;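 active means activation above the mean of all tested compounds plus 3 SD, set per screening campaign, cut at about 17% in these data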
Bcl-xL conf: Bcl-xL (human) inhibition, MCL1 counter-screen confirmation; shares compounds with MCL1 BIM primary; GST-Bcl-xL / FITC-Bim BH3 peptide FP binding; inhibition, % at 10.9 µM; 1,700 compounds, 54% hits; AID 2166;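 active means inhibition above a cutoff equal to the mean inhibition of all tested compounds plus 3 SD, cut at about 30% in these data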;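 further: 0% = DMSO wells and 100% = unlabeled Bim BH3 control peptide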
MCL1 BIM confirm: MCL1-BIM-BH3 interaction inhibition, confirmation | shares compounds with MCL1 BIM primary | GST-MCL1 / FITC-Bim-BH3 fluorescence polarization | inhibition, % at 10.9 µM | 1,700 compounds, 61% hits;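 active means inhibition above the average of all tested compounds plus 3 SD, cut at about 40% in these data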;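 further: 0% = DMSO wells and 100% = unlabeled Bim-BH3 control peptide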
* = called active by the depositor. Only some compounds are listed: those with a hit (about 1.5% of all), similar ones and a draw of the others.

How did CC(=O)Nc1ccc2nc3c(=O)n(C)c(=O)n(C)c3nc2c1 do in these assays?
MCL1 BIM primary: 190.3*; MEX-5 binding: -12.8; IDE cell inh: -4.2; GLD-1 RNA inh: 65.3*; Bcl-xL primary: 131.8*; IDE cell activ: 7.8; Bcl-xL conf: 145.6*; MCL1 BIM confirm: 190.1*

What do the screens show for `CSc1ccc(C2NC(=O)c3c(sc4c3CCN(C)C4)N2)cc1` (stereo not given)?
MCL1 BIM primary: 39.2; MEX-5 binding: -1.8; IDE cell inh: 10.7; GLD-1 RNA inh: -79.1; Bcl-xL primary: -10.7; IDE cell activ: -16.3

Results for O=C(N/N=C/c1ccncc1)c1cccc(S(=O)(=O)Nc2ccc(Cl)cc2)c1 ?
MCL1 BIM primary: 51.6*; MEX-5 binding: 0.0; IDE cell inh: 4.6; GLD-1 RNA inh: 3.2; Bcl-xL primary: -3.4; IDE cell activ: 6.0; Bcl-xL conf: -0.7; MCL1 BIM confirm: 73.6*

What do the screens show for `COc1ccc(Cl)cc1NS(=O)(=O)c1cccc(C(=O)NCCCN2CCCC2=O)c1`?
MCL1 BIM primary: 5.1; MEX-5 binding: -0.8; IDE cell inh: 1.1; GLD-1 RNA inh: 3.6; Bcl-xL primary: 5.8; IDE cell activ: -5.0

Results for COC(=O)c1ccccc1NC(=O)C/C(C)=N/NC(=O)Cc1ccc(Cl)cc1 ?
MCL1 BIM primary: 53.4*; MEX-5 binding: -3.0; IDE cell inh: 3.1; GLD-1 RNA inh: -3.5; Bcl-xL primary: 4.5; IDE cell activ: 0.1; Bcl-xL conf: -1.5; MCL1 BIM confirm: 25.2

How did O=C(N/N=C/c1ccc(O)c(O)c1O)/C(=C/c1ccc([N+](=O)[O-])cc1)NC(=O)c1ccccc1 do in these assays?
MCL1 BIM primary: 40.9*; MEX-5 binding: -0.3; IDE cell inh: 2.4; GLD-1 RNA inh: 4.8; Bcl-xL primary: 19.6; IDE cell activ: -19.6; Bcl-xL conf: 32.6*; MCL1 BIM confirm: 63.0*

How did Cc1ccc(Sc2cc(C(=O)NCCN(C)C)c3ccccc3n2)cc1 do in these assays?
MCL1 BIM primary: -2.1; MEX-5 binding: -1.6; IDE cell inh: 4.5; GLD-1 RNA inh: 2.7; Bcl-xL primary: -0.2; IDE cell activ: 5.2

How did COc1ccc(C)cc1N1C(=N)/C(=C2/Nc3ccccc3S2)C(c2ccccc2)C1=O (stereo not given) do in these assays?
MCL1 BIM primary: 4.0; IDE cell inh: -0.4; GLD-1 RNA inh: 1.9; Bcl-xL primary: 4.9; IDE cell activ: 6.0

How did c1cc(CNc2ccc3c(c2)OCO3)ccn1 do in these assays?
MCL1 BIM primary: 85.4*; MEX-5 binding: -12.8; IDE cell inh: 6.5; GLD-1 RNA inh: 27.4; Bcl-xL primary: 85.9*; IDE cell activ: 2.2; Bcl-xL conf: 64.3*; MCL1 BIM confirm: 80.9*

What do the screens show for `NNC(=O)c1ccc(COc2ccc3c(c2)CCC3)o1`?
MCL1 BIM primary: -2.1; MEX-5 binding: 2.7; IDE cell inh: 0.8; GLD-1 RNA inh: 4.9; Bcl-xL primary: -2.6; IDE cell activ: -0.7

Results for O=C(NCc1ccncc1)C(=O)Nc1ccc2c(c1)OCO2 ?
MCL1 BIM primary: 3.5; MEX-5 binding: 2.1; IDE cell inh: 4.4; GLD-1 RNA inh: 3.0; Bcl-xL primary: 7.9; IDE cell activ: -0.3

What do the screens show for `N#CCc1cnc2ccccc2n1`?
MCL1 BIM primary: 76.4*; MEX-5 binding: -2.1; IDE cell inh: 3.8; GLD-1 RNA inh: 59.9*; Bcl-xL primary: 81.7*; IDE cell activ: -1.4; Bcl-xL conf: 6.7; MCL1 BIM confirm: 1.7

How did CC(C)n1cc(/C=C/c2cc[n+](C)cc2)c2ccccc21 do in these assays?
MEX-5 binding: inconclusive; IDE cell activ: -31.8

How did CN(C)c1ccc2nc3c(=O)[nH]c(=O)nc-3n(CC(O)C(O)C(O)CO)c2c1 (stereo not given) do in these assays?
MCL1 BIM primary: active; MEX-5 binding: inconclusive; IDE cell inh: 2.6; GLD-1 RNA inh: 163.2*; Bcl-xL primary: 189.6*; IDE cell activ: -4.3; Bcl-xL conf: 150.0*; MCL1 BIM confirm: 173.6*

How did CC(=O)Nc1ccc(Nc2c3c4c(cccc4n(C)c2=O)C(=O)c2ccccc2-3)cc1 do in these assays?
MCL1 BIM primary: active; MEX-5 binding: -2.3; IDE cell inh: 3.4; GLD-1 RNA inh: 169.0*; Bcl-xL primary: active; IDE cell activ: 5.8; Bcl-xL conf: 181.4*; MCL1 BIM confirm: active

Results for CC(NC(=O)CCNC(=O)N1CCn2c1nc1ccccc12)c1ccccc1 (stereo not given) ?
MCL1 BIM primary: 2.4; MEX-5 binding: -0.7; IDE cell inh: -2.7; GLD-1 RNA inh: 2.3; Bcl-xL primary: 3.5; IDE cell activ: 6.2

How did CSc1nnc(-c2ccco2)c(-c2ccco2)n1 do in these assays?
MCL1 BIM primary: 42.5*; MEX-5 binding: -10.8; IDE cell inh: 3.0; GLD-1 RNA inh: 5.1; Bcl-xL primary: 23.9; IDE cell activ: 2.1; Bcl-xL conf: 25.6; MCL1 BIM confirm: 55.6*

Results for Cc1cccc(C)c1NC(=O)CSc1nnc(-c2ccco2)c(-c2ccco2)n1 ?
MCL1 BIM primary: 95.8*; MEX-5 binding: -3.5; IDE cell inh: -2.4; GLD-1 RNA inh: 11.8; Bcl-xL primary: 57.7*; IDE cell activ: -5.4; Bcl-xL conf: -18.7; MCL1 BIM confirm: -4.1

Results for O=c1oc2c3c4c(cc2s1)CCCN4CCC3 ?
MCL1 BIM primary: 165.3*; MEX-5 binding: -32.4*; IDE cell inh: 12.1; GLD-1 RNA inh: 75.8*; Bcl-xL primary: 130.4*; IDE cell activ: -4.6; Bcl-xL conf: 99.3*; MCL1 BIM confirm: 120.0*

Results for Nc1ccc(Nc2ccccc2)c(S(=O)(=O)O)c1 ?
MCL1 BIM primary: 41.5*; MEX-5 binding: inconclusive; IDE cell inh: 0.6; GLD-1 RNA inh: 1.7; Bcl-xL primary: 25.0; IDE cell activ: 6.0; Bcl-xL conf: 47.9*; MCL1 BIM confirm: 78.0*

How did CC(/C=C1\N=C(SCc2ccccc2Cl)SC1=O)=C\c1ccccc1 do in these assays?
MCL1 BIM primary: 6.3; MEX-5 binding: inconclusive; IDE cell inh: -0.2; GLD-1 RNA inh: 3.8; Bcl-xL primary: 5.9; IDE cell activ: 8.9

What do the screens show for `COc1ccccc1C(=O)Nc1ccnn1C1CCN(C(=O)C2CCOC2)CC1` (stereo not given)?
MCL1 BIM primary: 2.5; MEX-5 binding: 0.8; IDE cell inh: -1.6; GLD-1 RNA inh: 7.2; Bcl-xL primary: 6.1; IDE cell activ: -0.3

How did COc1ccc(C2C=C(c3ccc(Br)s3)Nc3ncnn32)cc1OC (stereo not given) do in these assays?
MCL1 BIM primary: active; MEX-5 binding: inconclusive; IDE cell inh: 38.7*; GLD-1 RNA inh: 145.8*; Bcl-xL primary: 188.7*; Bcl-xL conf: 140.3*; MCL1 BIM confirm: 160.8*
